The panel holds about 83,000 compounds, 20% with a hit somewhere; the sample as a whole holds those more often.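 Compound tested at a single concentration for 48 hours in 96-well plates; a percent growth value below 10 was scored as active.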 A number with no mark means an inactive call. The source made the active and inactive calls.
test system: A549/ATCC NSCLC; assay: NCI-60 one-dose screen, 48 h (100 = growth as untreated, 0 = no growth, -100 = all killed); conditions: 10 µM unless noted

Compound	growth
CC1=NCC2NC(=O)NC(C)=C12 (centres undefined)	105%
COc1ccc(CCN2C(=O)CCSC2=S)cc1OC	97.6%
CCOC(=O)c1sc(-c2ccc(OS(=O)(=O)c3ccccc3[N+](=O)[O-])c(C=O)c2)nc1C	82.3%
Cc1cccc(NC(=O)c2sc3nc4c(cc3c2N)CCCC4)c1C	26.3%
COc1cc(C(=O)NN=C2c3ccccc3-c3ccccc32)cc(OC)c1OC	43.6%
Nc1ccc(-n2c(=O)oc3ccc(Cl)cc3c2=O)c(Cl)c1	6.26% (active)
O=C(Nc1ccc(-c2nc3cc4ccccc4cc3[nH]2)cc1)c1cccc(Br)c1	27%
CCOC(=O)CSc1c(-c2ccccc2)c2cc(Cl)ccc2[nH]c1=O	102%
O=C(NCc1ccco1)C1CN(c2ccc(Cl)cc2)N(c2ccc(Cl)cc2)C1=O (centres undefined)	40.1%
O=C(Nc1ncc(Cc2cccc(C(F)(F)F)c2)s1)C1COc2ccccc2O1 (centres undefined)	74.7%
COc1ccc(-n2c(C(O)c3ccccc3)nn(CN3CCOCC3)c2=S)cc1 (centres undefined)	103%
Fc1ccc(Oc2ccc(Nc3ncnc4onc(-c5ccccc5)c34)cc2)cc1	90.1%
Cc1ccc(N=NC2C(=O)N(c3ccc(Cl)cc3)N(c3ccc(Cl)cc3)C2=O)cc1	99%
Nc1nc(Nc2cccc(F)c2)nc2ccccc12	46.3%
O=C(Nc1ccc(Br)cc1F)c1cc(F)ccc1O	9.75% (active)
Nc1ccc(C2c3ccccc3Oc3ccccc32)cc1	97.7%
COc1ccc(/C=C/C(=O)c2ccc3cc(OC)c(OC)cc3c2)cc1OC	19.5%
CN(C)c1ccc(N=Cc2ccc(N3CCOCC3)cc2)cc1	73.7%
CC(=O)c1ccc(NC(=O)Nc2ccc(S(=O)(=O)Nc3ccc(Cl)nn3)cc2)cc1	103%
CCC(C)(C)C(=O)O[C@H]1C[C@@H](C)C=C2C=C[C@H](C)[C@H](CC[C@@H]3CC=CC(=O)O3)[C@H]21	78.7%
COC(=O)[C@H]1CCCN1C(=O)[C@H]1CCCN1C(=O)[C@H](Cc1c[nH]c2ccccc12)NC(=S)Nc1cc(C(F)(F)F)cc(C(F)(F)F)c1	35%
NCCOc1ncccc1/C=C1\c2ccccc2-c2ccc([N+](=O)[O-])cc21	-58.6% (active)
CC(C)C[C@H](C(=O)N[C@H](C(N)=O)C(C)C)N1CC=CCN(OCc2ccccc2)S1(=O)=O	94.5% [2.5 µM]
COc1ccc(N)c(-c2cc3c(c4c2[nH]c2ccc(OC)cc24)CCCC3)c1	64.1%
COc1ccc(-c2nc(-c3ccccn3)c(-c3ccccn3)n2CC(C)C)cc1OC1CCCC1	8.04% (active)

test system: 786-0 renal; assay: as above; conditions: 10 µM unless noted

Compound	growth
O=C1NC(=O)C(=Cc2cn(Cc3cn(Cc4ccc(Cl)cc4Cl)nn3)c3ccccc23)C(=O)N1	106%
CN1CCN(Cc2ccc(C(=O)Nc3cncc(C#Cc4cnc(N)c5ccccc45)c3)cc2C(F)(F)F)CC1	-82.1% (active)
COc1ccc(C2C3=C(COC3=O)N(CCO)c3cc4c(cc32)OCCO4)cc1 (centres undefined)	87.5%
O=C(Nc1ccc(I)cc1F)c1cc(Cl)ccc1O	-7.97% (active)
NCCOc1ccccc1/C=C1\c2ccccc2-c2ccc([N+](=O)[O-])cc21	-41.5% (active)
O=c1oc2ccc(I)cc2c(=O)n1-c1ccc(Cl)cc1F	8.94% (active)
COc1cc(/C=C2\CN(C)C/C(=C\c3cc(CN4CCOCC4)c(O)c(OC)c3)C2=O)cc(CN2CCOCC2)c1O	76.6%
CCOC(=O)c1sc(-c2ccc(OS(=O)(=O)C[C@]34CCC(CC3=O)C4(C)C)c(C=O)c2)nc1C	27.4%
COc1ccc(/C=C2/SC(=O)N(CC(=O)N3CCN(c4cc5c(cc4F)c(=O)c(C(=O)O)cn5C4CC4)CC3)C2=O)cc1	97.3%
COc1ccc(C)c2sc(N(Cc3cccnc3)C(=O)c3ccc(C#N)cc3)nc12	-12.2% (active)
NC(=O)CSc1nc(-c2ccc(F)cc2)cc(-c2ccco2)n1	105%
CC(=O)c1ccc(Nc2nc(NCCO)nc(Nc3ccc(Cl)cc3)n2)cc1	104%
O=c1c2cc(F)cc(Cl)c2sc2c(Cl)nc3ccccc3c12	110%
O=Cc1cc2ccccc2nc1Nc1nccs1	69%
CC1=NCC2NC(=O)NC(C)=C12 (centres undefined)	96.9%
COc1ccc(CCN2C(=O)CCSC2=S)cc1OC	44.2%
CCOC(=O)c1sc(-c2ccc(OS(=O)(=O)c3ccccc3[N+](=O)[O-])c(C=O)c2)nc1C	80.3%
Cc1cccc(NC(=O)c2sc3nc4c(cc3c2N)CCCC4)c1C	34%
COc1cc(C(=O)NN=C2c3ccccc3-c3ccccc32)cc(OC)c1OC	41.9%
Nc1ccc(-n2c(=O)oc3ccc(Cl)cc3c2=O)c(Cl)c1	-33.5% (active)

Compound	growth
O=C(Nc1ccc(-c2nc3cc4ccccc4cc3[nH]2)cc1)c1cccc(Br)c1	17.6%
CCOC(=O)CSc1c(-c2ccccc2)c2cc(Cl)ccc2[nH]c1=O	97.1%
O=C(NCc1ccco1)C1CN(c2ccc(Cl)cc2)N(c2ccc(Cl)cc2)C1=O (centres undefined)	37.6%
O=C(Nc1ncc(Cc2cccc(C(F)(F)F)c2)s1)C1COc2ccccc2O1 (centres undefined)	99.2%
COc1ccc(-n2c(C(O)c3ccccc3)nn(CN3CCOCC3)c2=S)cc1 (centres undefined)	106%
Fc1ccc(Oc2ccc(Nc3ncnc4onc(-c5ccccc5)c34)cc2)cc1	97.3%
Cc1ccc(N=NC2C(=O)N(c3ccc(Cl)cc3)N(c3ccc(Cl)cc3)C2=O)cc1	108%
Nc1nc(Nc2cccc(F)c2)nc2ccccc12	46.5%
O=C(Nc1ccc(Br)cc1F)c1cc(F)ccc1O	-4.66% (active)
Nc1ccc(C2c3ccccc3Oc3ccccc32)cc1	105%
COc1ccc(/C=C/C(=O)c2ccc3cc(OC)c(OC)cc3c2)cc1OC	42.9%
CN(C)c1ccc(N=Cc2ccc(N3CCOCC3)cc2)cc1	101%
CC(=O)c1ccc(NC(=O)Nc2ccc(S(=O)(=O)Nc3ccc(Cl)nn3)cc2)cc1	108%
CCC(C)(C)C(=O)O[C@H]1C[C@@H](C)C=C2C=C[C@H](C)[C@H](CC[C@@H]3CC=CC(=O)O3)[C@H]21	110%
COC(=O)[C@H]1CCCN1C(=O)[C@H]1CCCN1C(=O)[C@H](Cc1c[nH]c2ccccc12)NC(=S)Nc1cc(C(F)(F)F)cc(C(F)(F)F)c1	58.3%
NCCOc1ncccc1/C=C1\c2ccccc2-c2ccc([N+](=O)[O-])cc21	-85.8% (active)
CC(C)C[C@H](C(=O)N[C@H](C(N)=O)C(C)C)N1CC=CCN(OCc2ccccc2)S1(=O)=O	102% [2.5 µM]
COc1ccc(N)c(-c2cc3c(c4c2[nH]c2ccc(OC)cc24)CCCC3)c1	78.3%
COc1ccc(-c2nc(-c3ccccn3)c(-c3ccccn3)n2CC(C)C)cc1OC1CCCC1	24.5%

— PubChem BioAssay (NCI)
